Laboratory results reported in PubChem BioAssay AID1159580 (chemical genetic matrix, 2015).
The campaign covered roughly 5,500 compounds. About 2,000 (36%) were called active. Not shown: some 18% with an inconclusive outcome. Rule as the data show it: active = normalized growth mostly below about 0.91 (no sharp cut-off); inconclusive = no clear call, values can overlap the other calls; inactive = mostly above about 0.92. The list shows a part of the results.

Test: chemical genetic growth profiling, strain panel (AID 1159580);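 also: tested at 20 µM; growth read once vehicle control cultures reached saturation at 30 °C; 1 = growth at the plate median or of vehicle wells; lower values mean less growth of the strain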
Conditions: S. cerevisiae deletion strains, growth OD
[1] = locus YAL013W, strain DEP1, active compounds read low
[2] = locus YBR229C, strain ROT2, active compounds read low
[3] = locus YCL061C, strain MRC1, active compounds read low
[4] = locus YDL101C, strain DUN1, active compounds read low
[5] = locus YDL134C, strain PPH21, active compounds read low
[6] = locus YDR150W, strain NUM1, active compounds read low
[7] = locus YEL061C, strain CIN8, active compounds read low
[8] = locus YGR078C, strain PAC10, active compounds read low
[9] = locus YHR030C, strain SLT2, active compounds read low
[10] = locus YHR087W, strain rtc3, active compounds read low
[11] = locus YJL187C, strain SWE1, active compounds read low
[12] = locus YJR043C, strain POL32, active compounds read low
[13] = locus YJR075W, strain HOC1, active compounds read low
[14] = locus YLR039C, strain RIC1, active compounds read low
[15] = locus YLR058C, strain SHM2 (second series), active compounds read low
[16] = locus YLR085C, strain ARP6, active compounds read low
[17] = locus YLR262C, strain YPT6, active compounds read low
[18] = locus YML094W, strain GIM5, active compounds read low
[19] = locus YMR219W, strain ESC1, active compounds read low
[20] = locus YMR263W, strain SAP30, active compounds read low
[21] = locus YMR307W, strain GAS1, active compounds read low
[22] = locus YNL153C, strain GIM3, active compounds read low
[23] = locus YNL298W, strain CLA4 (second series), active compounds read low
[24] = locus YNL322C, strain KRE1, active compounds read low
[25] = locus YNR030W, strain Alg12, active compounds read low
[26] = locus YOL006C, strain TOP1, active compounds read low
[27] = locus YPL055C, strain LGE1, active compounds read low
[28] = locus YPL241C, strain CIN2, active compounds read low
[29] = locus YPR135W, strain CTF4, active compounds read low
[30] = locus YKL190W, strain CNB1, active compounds read low

Measured: normalized growth

CCOC(=O)/C(C#N)=C/Nc1ccc2c(c1)OCO2
inactive: [1] 0.992 | [2] 0.985 | [3] 1.01 | [4] 1.07 | [5] 0.963 | [6] 1 | [7] 0.989 | [8] 0.98 | [10] 0.986 | [11] 0.982 | [12] 0.989 | [14] 0.795 | [15] 0.971 | [18] 1.03 | [19] 0.981 | [20] 0.96 | [21] 0.884 | [22] 1.02 | [23] 0.905 | [24] 0.97 | [25] 0.946 | [26] 0.804 | [27] 0.976 | [28] 0.966 | [29] 0.786
active: [9] 0.4 | [13] 0.889 | [16] 0.772 | [17] 0.816

Cc1ccc(Cl)cc1NC(=S)N(CCC#N)/N=C\c1ccc2c(c1)OCO2
inactive: [1] 0.997 | [2] 1 | [4] 1 | [6] 1.02 | [7] 1 | [8] 0.991 | [9] 0.953 | [10] 0.995 | [11] 0.995 | [12] 1 | [13] 1.02 | [30] 0.98 | [14] 0.936 | [15] 1.01 | [16] 0.925 | [17] 0.973 | [18] 0.975 | [19] 1 | [20] 1.03 | [21] 0.853 | [22] 1.02 | [23] 0.981 | [24] 0.989 | [25] 0.974 | [26] 0.998 | [27] 1.04 | [28] 0.985 | [29] 1.1

Cc1ccc(S(=O)(=O)N2CCC(N)=N2)cc1
inactive: [1] 1.03 | [2] 0.954 | [3] 1.03 | [4] 1.05 | [5] 0.984 | [6] 1.02 | [7] 0.997 | [8] 1.02 | [9] 1.1 | [10] 1.01 | [11] 0.999 | [12] 1.05 | [13] 1.02 | [30] 1 | [14] 1 | [15] 0.992 | [16] 1.02 | [17] 0.99 | [18] 1 | [19] 0.995 | [20] 1.02 | [21] 0.997 | locus YNL128W, strain TEP1, active compounds read low 1.01 | [22] 1.02 | [23] 1.04 | [24] 1 | [25] 0.992 | [27] 1 | [28] 1 | [29] 1.08

CC(C)(C)NCC(O)COc1cccc2c1CCCC2=O (configuration not stated)
inactive: locus YAL021C, strain ccr4, active compounds read low 0.97 | locus YAL026C, strain drs2, active compounds read low 0.976 | locus YAL030W, strain snc1, active compounds read low 0.985 | locus YBL061C, strain skt5, active compounds read low 0.981 | locus YBR009C, strain hhf1, active compounds read low 1 | locus YBR023C, strain chs3, active compounds read low 0.983 | locus YBR171W, strain sec66, active compounds read low 0.934 | locus YBR231C, strain swc5, active compounds read low 0.98 | locus YBR279W, strain paf1, active compounds read low 0.979 | locus YCL011C, strain gbp2, active compounds read low 0.992 | locus YCL016C, strain dcc1, active compounds read low 1.02 | [3] 0.957 | locus YCL069W, strain vba3, active compounds read low 0.952 | locus YCR088W, strain abp1, active compounds read low 0.981 | locus YDL005C, strain med2, active compounds read low 0.987 | locus YDL040C, strain nat1, active compounds read low 0.978 | locus YDR001C, strain nth1, active compounds read low 0.976 | locus YDR069C, strain doa4, active compounds read low 0.987 | locus YDR137W, strain rgp1, active compounds read low 0.983 | locus YDR159W, strain sac3, active compounds read low 0.967 | locus YDR195W, strain ref2 0.966 | locus YDR297W, strain sur2, active compounds read low 0.981 | locus YDR334W, strain swr1, active compounds read low 0.937 | locus YDR335W, strain msn5, active compounds read low 0.989 | locus YDR392W, strain spt3, active compounds read low 0.992 | locus YEL003W, strain gim4, active compounds read low 0.994 | locus YEL037C, strain rad23, active compounds read low 0.973 | locus YEL061C, strain CIN8 (second series), active compounds read low 0.961 | locus YER015W, strain faa2, active compounds read low 0.981 | locus YER016W, strain bim1, active compounds read low 1.01 | locus YER111C, strain swi4, active compounds read low 0.982 | locus YER155C, strain BEM2 (second series), active compounds read low 0.986 | locus YFR010W, strain ubp6, active compounds read low 0.95 | locus YGL167C, strain pmr1, active compounds read low 0.984 | locus YGL173C, strain kem1, active compounds read low 0.977 | locus YGL227W, strain vid30, active compounds read low 0.964 | locus YGL240W, strain doc1, active compounds read low 0.984 | locus YGL253W, strain hxk2, active compounds read low 0.99 | locus YHR013C, strain ard1, active compounds read low 0.988 | locus YHR027C, strain rpn1, active compounds read low 0.996 | [9] 0.954 | locus YHR079C, strain IRE1, active compounds read low 0.954 | locus YHR142W, strain chs7, active compounds read low 0.986 | locus YJL092W, strain hpr5, active compounds read low 0.99 | locus YJL095W, strain BCK1 (second series), active compounds read low 0.988 | locus YJL095W, strain BCK1, active compounds read low 0.98 | locus YJL115W, strain asf1, active compounds read low 0.959 | locus YJL129C, strain trk1, active compounds read low 0.97 | locus YJL154C, strain vps35, active compounds read low 0.981 | locus YJL164C, strain tpk1, active compounds read low 1 | locus YJL166W, strain qcr8, active compounds read low 0.976 | [11] 0.989 | locus YJR066W, strain TOR1, active compounds read low 0.943 | locus YKL160W, strain elf1, active compounds read low 1.01 | locus YKR026C, strain gcn3, active compounds read low 0.983 | locus YKR091W, strain srl3, active compounds read low 0.986 | locus YLL001W, strain dnm1, active compounds read low 0.985 | locus YLL026W, active compounds read low 0.993 | locus YLL041C, strain sdh2, active compounds read low 1.01 | locus YLR027C, strain aat2, active compounds read low 1.01 | locus YLR113W, strain HOG1, active compounds read low 1.01 | locus YLR221C, strain rsa3, active compounds read low 0.999 | locus YLR258W, strain gsy2, active compounds read low 0.969 | locus YLR262C, strain YPT6 (second series), active compounds read low 0.971 | locus YLR320W, strain mms22, active compounds read low 0.965 | locus YLR342W, strain FKS1, active compounds read low 0.992 | locus YLR357W, strain rsc2, active compounds read low 0.991 | locus YLR370C, strain arc18, active compounds read low 0.984 | locus YLR384C, strain iki3, active compounds read low 0.973 | locus YML120C, strain ndi1, active compounds read low 1.01 | locus YMR058W, strain fet3, active compounds read low 0.982 | locus YMR125W, strain sto1, active compounds read low 0.958 | locus YMR129W, active compounds read low 0.992 | locus YMR205C, strain PFK2, active compounds read low 0.989 | locus YMR231W, strain pep5, active compounds read low 0.983 | locus YNL071W, strain lat1, active compounds read low 0.958 | locus YNL183C, strain NPR1, active compounds read low 0.952 | locus YNL209W, strain ssb2, active compounds read low 0.984 | locus YNL248C, strain rpa49, active compounds read low 0.98 | locus YNL322C, strain KRE1 (second series), active compounds read low 1.01 | locus YNR049C, strain mso1, active compounds read low 0.993 | locus YOR001W, strain rrp6, active compounds read low 0.944 | locus YOR070C, strain gyp1, active compounds read low 0.992 | locus YOR080W, strain dia2, active compounds read low 1 | locus YOR083W, strain WHI5, active compounds read low 1.02 | locus YOR106W, strain vam3, active compounds read low 0.977 | locus YOR231W, strain MKK1, active compounds read low 0.977 | locus YOR265W, strain rbl2, active compounds read low 0.979 | locus YOR270C, strain vph1, active compounds read low 0.95 | locus YOR290C, strain snf2, active compounds read low 1.03 | locus YPL051W, strain arl3, active compounds read low 1.01 | locus YPL078C, strain atp4, active compounds read low 1 | locus YPL106C, strain sse1, active compounds read low 0.975 | locus YPL240C, strain hsp82, active compounds read low 0.996 | locus YPL256C, strain CLN2, active compounds read low 0.969
